Measured values taken from the supplement of paper PMC12669032.

Each compound was assayed on Escherichia coli IAI1 (assay: growth AUC relative to DMSO control (median of replicates) (fraction); higher = more growth (less inhibition), active = hit call of the paper). Settings: 20 µM; 24 h;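 active = AUC reduced over 20% with Padj below 0.05 in at least 2 of 3 replicates; inactive = otherwise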.
In short: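 Gut bacterial monocultures were grown anaerobically at 37 °C in mGAM from a starting OD600 of 0.05 with 20 µM compound (1% DMSO), in round-bottom 96-well plates under pierced gas-permeable seals, and OD600 was read hourly for 24 h. With the minimum OD set to 0, area under the growth curve was normalised to the plate median of solvent-only wells, or to row and column medians on the industrial chemical plate. Each value is the median of three biological replicates grown on separate days.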

Growth AUC, inactive:
O=C(O)Cc1c(Cl)ccc(Cl)c1Cl 0.999
COc1cc(OC)c(Cl)cc1N 1.01
O=S(Cc1ccc(Cl)cc1)c1ccc(Cl)cc1 (configuration not stated) 0.981
Cc1cc(C)c(C2=C(O)C3(CCCC3)OC2=O)c(C)c1 1.01
CN(C)C(=O)c1cccnc1S(N)(=O)=O 1.04
CCCN(CCOc1c(Cl)cc(Cl)cc1Cl)C(N)=O 0.985
Cc1nn(C)c(OCC(=O)c2ccccc2)c1C(=O)c1ccc(Cl)cc1Cl 1
CC(C)(C)Nc1nc(N)nc(Cl)n1 0.998
COC(=O)c1c(Cl)nn(C)c1S(=O)(=O)NC(=O)Nc1nc(OC)cc(OC)n1 1.01
[S] 0.963
CCCCCCCCc1c(CC)nc2ncnn2c1N 0.978
Cn1cc(C(=O)Nc2ccccc2-c2cc(F)c(F)c(F)c2)c(C(F)F)n1 0.987
CCCOc1nc2ccc(I)cc2c(=O)n1CCC 0.974
CNc1nc(NC(C)C)nc(SC)n1 0.988
CC(C)(C)[C@@H](O)[C@@H](Cc1ccc(Cl)cc1)n1cncn1 (mixture of isomers) 0.986
Cc1ccc2c(c1)[C@H](Nc1nc(N)nc(C(C)F)n1)[C@@H](C)C2 (some centres not stated) 1.02
CCN(CC)c1nc(C)cc(=O)[nH]1 0.998
